Screening results deposited in PubChem BioAssay by National Center for Advancing Translational Sciences (NCATS).
Compounds with a hit are over-represented: about 1.2% of the library has one in this group of screens.
GLS inhibitor: glutaminase GLS (human) inhibition; GLS enzymatic activity, qHTS titration; Potency, µM (highest dose often 45.5 µM), without a hit: top-dose activity change, negative = inhibition, most hits filed as inhibitors; 410,000 tested, 0.21% active; AID 624170; also: potency is read from the fitted curve at half-maximal effect; % is scaled to controls: 0 for no effect and ±100 for the full control effect
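hKGA; 45 mM KH2PO4 pH 8.2 + 0.02% Tween-20; cpd via pin tool; 1 mM Gln soln; GluOx/HRP/Amplex Red; RT 30 min; fluor. t0 & final.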
IDH1 R132H inh: blocks human mutant IDH1 R132H enzyme; 390,000 tested, 0.093% active; IDH1-R132H enzyme, NADPH consumption, diaphorase/resazurin fluorescence; O75874; AID 602179; Potency, µM (highest dose often 76.6 µM), for inactives: top-dose activity change, negative = inhibition, usual class: inhibitors; also: potency is read from the fitted curve at half-maximal effect; % is scaled to controls: 0 for no effect and ±100 for the full control effect; nearly all actives have a fitted effect of over 65% in size
Target sequence (O75874 whole entry R132H, stated change not applied): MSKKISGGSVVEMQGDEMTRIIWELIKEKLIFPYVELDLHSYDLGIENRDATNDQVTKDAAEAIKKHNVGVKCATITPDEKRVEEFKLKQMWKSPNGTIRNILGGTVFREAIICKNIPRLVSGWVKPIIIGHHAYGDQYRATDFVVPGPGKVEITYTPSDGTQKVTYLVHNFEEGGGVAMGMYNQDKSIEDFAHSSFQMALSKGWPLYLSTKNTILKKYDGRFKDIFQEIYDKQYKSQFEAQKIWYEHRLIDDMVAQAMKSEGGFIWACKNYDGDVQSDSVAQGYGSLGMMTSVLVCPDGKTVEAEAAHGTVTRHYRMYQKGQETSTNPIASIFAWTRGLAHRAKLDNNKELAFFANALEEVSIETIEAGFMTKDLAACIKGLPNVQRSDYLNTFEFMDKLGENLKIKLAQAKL
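IDH1-R132H (0.5 ug/mL dispensed) in pH 7.5 Tris buffer was preincubated 30 min with compound, then given a substrate mix of 0.016 mM NADPH and 2 mM alpha-KG for 80 min at room temperature; remaining NADPH was read by diaphorase/resazurin fluorescence.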
TrxR1 substrate: is turned over as a substrate by rat TrxR1; purified TrxR1 substrate turnover, NADPH consumption readout; Potency, µM (top dose mostly 114 µM), for the others: at the highest dose activity change, negative = substrate turnover; 390,000 tested, 0.01% active; AID 588456; also: potency is read from the fitted curve at half-maximal effect; % is scaled to controls: 0 for no effect and ±100 for the full control effect; nearly all actives have a fitted effect of over 50% in size
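Rat TrxR1, dispensed at 90 nM, was prereduced with 400 uM NADPH (final) for 5 min at ~22 deg C, then incubated with compound 15 min before 400 uM selenite. A first-read NADPH fluorescence drop versus no-compound background flagged substrates.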
rTrxR1 inhibitor: inhibitors of rat thioredoxin reductase 1 | O89049 | 390,000 tested, 1% active | recombinant rTrxR1, NADPH fluorescence consumption, selenite substrate | Potency, µM (series often up to 114 µM), without a hit: at the top dose activity change, negative = inhibition, actives largely listed as inhibitors; also: potency is read from the fitted curve at half-maximal effect; % is scaled to controls: 0 for no effect and ±100 for the full control effect; nearly all actives have a fitted effect of over 65% in size
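Rat TrxR1 (90 nM in the dispensed reagent) was pre-reduced with 400 uM NADPH for 5 min at room temperature, then incubated with compound for 15 min. After 400 uM selenite was added, NADPH fluorescence (Ex 340/Em 450 nm) was followed for 8 min.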
GLS confirm: glutaminase (human) inhibition, hit confirmation; Potency, µM (top dose mostly 46.1 µM), for the others: top-dose activity change, negative = inhibition, usual class: inhibitors; 35 tested, under 10 active; AID 624261; shares compounds with GLS inhibitor; biochemical glutaminase enzyme inhibition assay; calls by dose curve
HRP GOx counter: counter-screen for glutaminase inhibitors: HRP coupled enzyme inhibition; activity change, negative = inhibition, % at 46.1 µM; HRP/glutamate oxidase coupled Amplex Red fluorescence counterscreen; 35 tested, under 10 active; shares compounds with GLS inhibitor
HEK293 tox: HEK-293 cytotoxicity, glutaminase hit confirmation. shares compounds with GLS inhibitor. HEK-293 viability, CellTiter-Glo luminescence, 24 h. activity change, negative = cytotoxicity, % at 46.1 µM. 35 tested, under 10 active
Numbers without * were called inactive; ? = inconclusive; . = not tested or not shown; [ ] = remark or other dose. Unless noted, calls follow the shape of the dose curve; as a rule, active = well fitted curve in the direction sought with a large enough effect; inconclusive = small, poorly fitted or top-dose-only effect, or another doubt; inactive = no such curve, though single readings can be large; an effect the other way counts as inactive or inconclusive.

SMILES	GLS inhibitor	IDH1 R132H inh	TrxR1 substrate	rTrxR1 inhibitor	GLS confirm	HRP GOx counter	HEK293 tox
COc1ccc(S(=O)(=O)Nc2c(O)ccc3ccccc23)cc1OC	?	26.4%	-5.3%[57.1 µM]	-12.6%[57.1 µM]	-6.7%	?	-9.8
COc1cccc(CCOC(=O)c2c(-c3ccsc3)oc3c2C(OC(C)=O)CCC3)c1 (stereo not drawn)	-2.0%	.	.	.	.	.	.
CCOC(=O)CC(NS(=O)(=O)c1ccc2[nH]cc(C(=O)O)c(=O)c2c1)c1ccc(OCC)c(OC)c1 (stereo not drawn)	15.8µM*	-1.7%	-4.4%[57.1 µM]	-11.4%[57.1 µM]	20.6µM*	6.3	-0.9
COc1ccc(OC)c(S(=O)(=O)Nc2ccccc2O)c1	10µM*	0.6%	4.1%[57.1 µM]	-5.2%[57.1 µM]	?	?	-2.4
Nc1c(S(=O)(=O)c2ccccc2)c2nc3ccccc3nc2n1Cc1ccco1	4.2%	-11.0%	209.3%	?	.	.	.
Cc1ccc(NS(=O)(=O)c2cc(C(=O)O)ccc2Cl)cc1	11.2µM*	6.4%	10.7%[57.1 µM]	5.2%[57.1 µM]	?	-2.9	-5.1
O=C(NCCc1c[nH]c2ccccc12)OC1CC2CC1[C@H]1CCCCN1C2=O (stereo partly drawn)	21.6%	.	.	.	.	.	.
CCN(CC)c1ccc(N)cc1S(=O)(=O)Nc1ccc(OC)cc1	?	-4.8%	0.3%	9.8%	-2.0%	?	8.0
O=S(=O)(Nc1ccccc1O)c1cccc2cccnc12	?	15.0%	7.5%[57.1 µM]	8.8%[57.1 µM]	-2.9%	?	-5.4
O=C(Nc1ccccc1O)c1cccc(S(=O)(=O)Nc2ccccc2O)c1	10µM*	2.2%	7.2%[57.1 µM]	6.2%[57.1 µM]	?	?	0.8
Cc1ccnc2cc(Cl)cc(Cl)c12	.	.	-4.8%	-2.0%	.	.	.
Cc1ccc(S(=O)(=O)Nc2ccccc2/C=N/c2nc3ccccc3n2C)cc1	?	9.7%	-1.7%[57.1 µM]	7.1%[57.1 µM]	?	6.7	-6.5
CCN(CC)c1ccc(NC(=O)COc2ccccc2C#N)cc1S(=O)(=O)Nc1ccccc1OC	?	3.3%	1.8%[57.1 µM]	-7.6%[57.1 µM]	-0.9%	-3.1	-9.7
CSc1nc(N)c2ncn([C@@H]3O[C@H](COP(=O)(O)OP(=O)(O)O)C(O)[C@H]3O)c2n1 (stereo partly drawn)	.	.	-2.9%[57.1 µM]	-5.2%[57.1 µM]	.	.	.
S=c1[nH]nc(-c2ccccc2)n1/N=C/C=C/c1ccco1	?	2.0%	-13.0%	-34.2%	.	.	.
CCN(CC)c1ccc(N)cc1S(=O)(=O)Nc1ccccc1OC	7.08µM*	3.0%	-6.1%	?	-4.6%	?	3.2
COc1ccc(-c2nc3scc(CCNS(=O)(=O)c4ccc(Oc5ccccc5)cc4)n3n2)cc1OC	-10.7%	-12.6%	-4.6%[57.1 µM]	19.4%[57.1 µM]	.	.	.
Cc1ccc(C(=O)N2CCCCC2CCN2CCCCC2)cc1 (stereo not drawn)	2.7%	-8.2%	5.1%	24.2%	.	.	.
C[C@H](CO)N1C[C@H](C)[C@@H](CN(C)C(=O)CCC(F)(F)F)OCc2cnnn2CCCC1=O	-2.1%	-3.8%	.	.	.	.	.
COc1cccc(/C=C/c2ccnc3ccccc23)c1OC	.	.	13.3%	18.8%	.	.	.
Cc1ccc(S(=O)(=O)C2CS(=O)(=O)CC2O)cc1 (stereo not drawn)	3.8%	2.4%	8.6%	13.6%	.	.	.
COc1ccccc1NC(=O)c1cc(S(=O)(=O)NCc2ccccc2)ccc1F	?	-10.8%	8.1%[57.1 µM]	17.8%	5.6%	-1.3	2.9
O=C(O)c1ccccc1NS(=O)(=O)c1cccc(-n2sc3ccccc3c2=O)c1	7.08µM*	-10.6%	-11.4%	91.9%	5.17µM*	11.1	8.4
COc1ccc(S(=O)(=O)Nc2cccc3ccc(O)cc23)cc1	11.2µM*	5.7%	6.3%[57.1 µM]	8.5%[57.1 µM]	-2.5%	?	?
O=C(O)c1cc([N+](=O)[O-])c(Sc2nc3ccccc3[nH]2)c([N+](=O)[O-])c1	5.0%	-6.5%	3.5%	?	.	.	.
NS(=O)(=O)c1ccc(CNS(=O)(=O)c2cc(C(=O)O)ccc2Cl)cc1	11.2µM*	5.7%	6.3%	14.6%	5.8µM*	-1.1	-11.6
Cc1ccc(C(=O)c2ccc(C)cc2)cc1	0.7%	-6.8%	-10.1%	6.4%	.	.	.
